This passage reports Potency results from PubChem BioAssay (Tox21).

SMILES strings stand for the structures. Records with an inconclusive call do not appear. Activity calls are given as the source filed them. Unless noted, the call rests on the fitted dose curve; in most records, active means well fitted curve in the direction sought with a large enough effect in the repeat runs; inconclusive means weak or mixed curves; inactive means no such curve, though single readings can be large; an effect the other way counts as inactive or inconclusive.

A short description of assay [1]: qHTS assay to identify small molecule antagonists of the estrogen related receptor (ERR) signaling pathway - cell viability counter screen (AID 1224818).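 Further: series mostly up to about 46 µM; viability measured after 17.5 h of compound exposure.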 Summed up: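 Cytotoxicity check run alongside the ERR antagonist screen: cells exposed to test compounds 17.5 h at 37 C, viability taken as CellTiter-Fluor fluorescence intensity.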
(In general: In qHTS, concentration-response curves come from the screen itself.)

Assay [2] can be described thus: qHTS assay to identify small molecule antagonists of the estrogen related receptor (ERR) signaling pathway (AID 1224819; further: nearly all actives have a fitted effect of over 50% in size; further: potency means the concentration at half of the fitted maximal effect). The method, boiled down: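 ERR reporter cells were plated at 2,000 cells/well and left 6 h at 37 C/5% CO2 before pin-tool transfer of compounds in DMSO. After 18 h at 37 C, One-Glo was added and luminescence was read 30 min later at room temperature.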

Assay [3] in a line: qHTS assay to identify small molecule agonists of the estrogen related receptor (ERR) signaling pathway (AID 1224820). Further: potency means the concentration at half of the fitted maximal effect. The method, boiled down:
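Luminescence readout (One-Glo, 30 min RT) from NTP-supplied ERR cell line exposed to compounds for 18 h at 37 C. Cells seeded 2,000 per well and pre-incubated 6 h before pin-tool compound transfer.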

In assay [4] the test system is estrogen-related receptor alpha (ERRalpha) with PGC-1alpha coactivator, human. The assay can be described thus: qHTS assay to identify small molecule antagonists of the estrogen related receptor signaling pathway with the pleiotropic PPARgamma coactivator (PGC) (AID 1224821; calls by dose curve; further: nearly all actives have a fitted effect of over 50% in size; further: potency means the concentration at half of the fitted maximal effect). The method, boiled down:
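PGC/ERR reporter cells; 6 h pre-incubation 37 C/5% CO2; pin-tool compound in DMSO, 18 h 37 C; One-Glo added, 30 min RT; luminescence read. qHTS antagonist mode.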

A short description of assay [5]: qHTS assay to identify small molecule antagonists of the estrogen related receptor signaling pathway with the pleiotropic PPARgamma coactivator (PGC) cell viability counter screen (AID 1224822;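 further: series mostly up to about 46 µM; viability read after 17.5 h compound exposure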). The method, boiled down:
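Viable cell signal (CellTiter-Fluor, 30 min, 37 C/5% CO2) was measured in PGC/ERR cells after a 17.5 h compound incubation.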

Assay [6] in a line: qHTS assay to identify small molecule agonists of the estrogen related receptor signaling pathway with the pleiotropic PPARgamma coactivator (PGC) (AID 1224823). Further: potency means the concentration at half of the fitted maximal effect. Summed up:
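Luminescence readout (One-Glo, 30 min RT) from PGC/ERR cell line treated 18 h at 37 C with pin-tool-delivered DMSO compound solutions; cells plated 6 h before dosing. Quantitative HTS format.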

On to `NC1(C(=O)O)CCCCC1`, for which the Potency result in assay [1], in assay [2], in assay [3], in assay [4], in assay [5] and in assay [6] was “inactive” each time.
Regarding `C=CCNc1ncnc2ccc(Br)cc12`, the Potency result in assay [1], in assay [3], in assay [5] and in assay [6] was “inactive” in each case. Also, the Potency was 9.44 µM (active) in assay [2] and 10.2 µM (active) in assay [4].
With `COc1cc(/C=C(\C#N)C(=O)Nc2nnc(C(F)(F)F)s2)ccc1OCc1ccc(C(F)(F)F)cc1C(F)(F)F`, the Potency result in assay [1], in assay [3] and in assay [6] was “inactive” each time. Also, the Potency in assay [2] was 6.43 µM (active); in assay [4], 3.48 µM (active).
Take `C[C@H]1CC2C3CCC4=CC(=O)C=C[C@]4(C)[C@@]3(Cl)[C@@H](O)C[C@]2(C)[C@@]1(O)C(=O)CO` (some centres not stated): the Potency result in assay [1], in assay [2], in assay [3], in assay [4], in assay [5] and in assay [6] was “inactive” each time.
As for `O=C1Cc2c([nH]c3ccc(Br)cc23)-c2ccccc2N1`, the Potency result in assay [1], in assay [2] and in assay [4] was “inactive” throughout. The Potency in assay [3] is 2.98 µM (active); in assay [6], 1.23 µM (active).
Consider `Clc1nccc2c1ccc1ccccc12`, for which the Potency entry in assay [1], in assay [2], in assay [3], in assay [4], in assay [5] and in assay [6] was “inactive” throughout.
On to `CC1C(=O)N(C)C(=O)c2nc[nH]c21` (configuration not stated), for which the Potency entry in assay [1], in assay [2], in assay [3], in assay [4], in assay [5] and in assay [6] was “inactive” in each case.
For `N#Cc1cc([N+](=O)[O-])c2sc(C(N)=O)[n+]([O-])c2c1`, the Potency result in assay [1], in assay [2], in assay [3], in assay [4], in assay [5] and in assay [6] was “inactive” each time.
For the compound `Nc1nc2c(nc(Br)n2C2OC3COP(=O)(O)O[C@@H]3C2O)c(=O)[nH]1` (some centres not stated), the Potency result in assay [1], in assay [2], in assay [3], in assay [4], in assay [5] and in assay [6] was “inactive” each time.
On to `N[C@@H](CCC(=O)N[C@H](CSN=O)C(=O)NCC(=O)O)C(=O)O`, for which the Potency entry in assay [1], in assay [2], in assay [3], in assay [4] and in assay [6] was “inactive” throughout.
Regarding `C[N+](C)(C)CC=O`, the Potency result in assay [1], in assay [2], in assay [3], in assay [4], in assay [5] and in assay [6] was “inactive” throughout.
With `Nc1ncnc2c1ncn2[C@@H]1O[C@H](COP(=O)(O)OP(=O)(O)OP(=O)(O)OP(=O)(O)OC[C@@H]2O[C@H](n3cnc4c(N)ncnc43)[C@@H](O)C2O)C(O)[C@H]1O` (some centres not stated), the Potency result in assay [1], in assay [2], in assay [3], in assay [4] and in assay [5] was “inactive” throughout. In assay [6], the Potency is 15 µM (active).
On to `COC(=O)C(N)Cc1ccc(Cl)cc1` (configuration not stated), for which the Potency entry in assay [1], in assay [2], in assay [3], in assay [4] and in assay [6] was “inactive” in each case.
`CC(C)(C)c1cc(/C=C(\C#N)C(N)=S)cc(C(C)(C)C)c1O`: the Potency entry in assay [1], in assay [3] and in assay [6] was “inactive” in each case. The Potency in assay [2] was 2.46 µM (active); in assay [4], 2.11 µM (active).
With `CCCC[C@@]1(C2CCCC2)Cc2cc(OCC(=O)O)c(Cl)c(Cl)c2C1=O`, the Potency entry in assay [1], in assay [3] and in assay [6] was “inactive” in each case. The figures for the Potency in assay [2] and in assay [4] were 11.4 µM (active) and 13.9 µM (active), respectively.
With `NC(CCCP(=O)(O)O)C(=O)O` (configuration not stated), the Potency result in assay [1], in assay [2], in assay [3], in assay [4] and in assay [6] was “inactive” in each case.
Regarding `COC(=O)C(C)(N)Cc1ccc(O)cc1` (configuration not stated), the Potency entry in assay [1], in assay [2], in assay [3], in assay [4] and in assay [6] was “inactive” each time.
Regarding `NCCC1CCCC(CCN)N1` (configuration not stated), the Potency result in assay [1], in assay [2], in assay [3], in assay [4], in assay [5] and in assay [6] was “inactive” throughout.
For `O=C(c1ccc(OCCCc2cnc[nH]2)cc1)C1CC1`, the Potency result in assay [1], in assay [2], in assay [3], in assay [4] and in assay [6] was “inactive” in each case.
Regarding `O=C(O)C1CN(CCCP(=O)(O)O)CCN1` (configuration not stated), the Potency result in assay [1], in assay [2], in assay [3], in assay [4] and in assay [6] was “inactive” throughout.
On to `C=C1C[C@@]23CC[C@H]4[C@@](C)(CCC[C@@]4(C)C(=O)OC4OC(CO)C(O)C(O)C4O)[C@@H]2CC[C@]1(OC1OC(CO)C(O)C(O)C1OC1OC(CO)C(O)C(O)C1O)C3` (some centres not stated), for which the Potency entry in assay [1], in assay [2], in assay [3], in assay [4] and in assay [6] was “inactive” throughout.
For `CCCCCCCCCC[Si](C)(C)CCC(=O)NC(Cc1ccc(C)cc1)c1ccccc1` (configuration not stated), the Potency result in assay [1], in assay [2], in assay [3], in assay [4] and in assay [6] was “inactive” in each case.
On to `NC(=O)C(=O)O`, for which the Potency result in assay [1], in assay [2], in assay [3], in assay [4], in assay [5] and in assay [6] was “inactive” in each case.
In the case of `Oc1ccc(C2CNCc3sccc32)cc1O` (configuration not stated), the Potency entry in assay [1], in assay [2], in assay [3], in assay [4], in assay [5] and in assay [6] was “inactive” in each case.
In the case of `CNCCc1cnc(CCC(c2ccccc2)c2ccccc2)[nH]1`, the Potency entry in assay [1], in assay [2], in assay [3], in assay [4] and in assay [6] was “inactive” each time.
With `N[C@H](C(=O)O)c1cc(O)cc(O)c1`, the Potency result in assay [1], in assay [2], in assay [3], in assay [4] and in assay [6] was “inactive” throughout.
For `Nc1ncnc2n[nH]c(Nc3ccc(F)cc3)c12`, the Potency result in assay [1], in assay [2], in assay [3] and in assay [4] was “inactive” in each case. Also, the Potency in assay [6] was 22.8 µM (active).
Turning to `CC(C)[C@@H]1CC[C@@H](C)C[C@@H]1P(=O)(c1ccccc1)c1ccccc1`, the Potency result in assay [1], in assay [2], in assay [3], in assay [4] and in assay [6] was “inactive” in each case.
Regarding `CCCCCCCCc1ccc(-c2ccc(C(=O)O)cc2)cc1`, the Potency entry in assay [1], in assay [2], in assay [3], in assay [4] and in assay [6] was “inactive” throughout.
`Cn1c(=O)c2c(nc(/C=C/c3cccc(Cl)c3)n2C)n(C)c1=O`: the Potency entry in assay [1], in assay [2], in assay [3], in assay [4] and in assay [6] was “inactive” in each case.
